This is one part of a sample in which hits are shown more often than they occur.
Tg IFNy HTS: T. gondii growth inhibition under IFN-gamma. Toxoplasma gondii growth in IFN-gamma-treated host cells; stronger effect = lower value. activity change, negative = inhibition, % (no concentration beside the values). actives 3.8% (n = 69,000). AID 1259416; in the data active = activity change below about -70%, passing the limit was not always enough;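 also: host cells are HeLa cells infected with Toxoplasma gondii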
Hits are given with their value; i = inactive; ! = not confirmed by another sample.

SMILES	Tg IFNy HTS
Cc1cc2c(cc1-c1nccn1-c1ccc3cn[nH]c3c1)OCO2	-81.1
Cc1cc(C)c(Cn2nc(C(C)(C)C)cc2C(=O)Nc2ccc3c(c2)OCO3)c(C)c1	-99
CC1CCN(c2ncnc3c2cnn3CC(=O)Nc2cccc(Cl)c2)CC1	-87
Cc1cccc2cc(CN(Cc3ccccc3)C(=O)Nc3ccc(F)cc3)c(=O)[nH]c12	-104.1
CCCn1nnnc1SCC(=O)NCc1ccc(OC)cc1	i
CC(C)c1ccc(CN2CCCC(O)(CN3CCCNC(=O)C3)C2=O)cc1 (centres undefined)	i
O=C(NC1CCC1)[C@H]1C[C@@H]2CN(C(=O)Nc3ccc(Cl)cc3)C[C@H]1O2	i
CCC(C(=O)N1CCC2(CC1)Nc1ccc(Cl)cc1-n1cccc12)c1ccccc1 (centres undefined)	-127.7
Cc1cnc(C(=O)N2CCC3(CC2)CC(=O)Nc2ccccc23)cn1	i
CC(C)NC(=O)N1CC[C@@H]2[C@@H](CO)N(C)c3ccc(-c4ccc(F)cc4)cc3[C@@H]21	-79
Cc1cc(NC(=O)CCC(=O)N(CC(=O)NCC2CCCO2)Cc2ccco2)no1 (centres undefined)	i
COc1ccc(C)cc1-n1cnnc1C(O)c1ccccc1 (centres undefined)	i
COc1ccc(-c2nc(C)c(-c3ccc(SCc4ccccc4Cl)nn3)s2)cc1	i
Cc1noc(C)c1CNC(=O)CSc1cn(C)c2ccccc12	i
OC1CCN(c2ccnc(NCCc3ncc[nH]3)n2)CC1	i
CCc1ccc(Nc2nc(C(=O)N3CCCCC3C)nc3ccccc23)cc1 (centres undefined)	i
Cc1nsc(NC(=O)NC2(CN3CCOCC3)CCCCC2)n1	i
O=C(Nc1nc(-c2ccccc2)cs1)C1CCCN1C(=O)OCc1ccccc1 (centres undefined)	i
Cc1nc(C)c(CC(=O)Nc2cccc(CCc3nc4ccccc4[nH]3)c2)s1	i
O=C(c1ccc2c3c(cccc13)CC2)C1CCCN(Cc2cccc(OCCO)c2)C1 (centres undefined)	i
Cc1cc(C)cc(NC(=O)C(=O)NCCc2sc(-c3ccc(F)cc3)nc2C)c1	i
Cn1ncc(Cl)c1-c1cc(C(=O)N[C@H](CN)Cc2cccc(F)c2)sc1Cl	-85
CCc1ccc(NC(=O)Cn2ncc3c(N4CCN(c5ccccn5)CC4)ncnc32)cc1	i
Cc1nc(CN2CCN(C)C(=O)C23CCN(Cc2ccc(C(C)C)cc2)CC3)cs1	i
Cc1nnsc1CN(C)C(=O)CCC(=O)NC1CCCC1	i
SMILES	Tg IFNy HTS
Cn1nc(CC2CCN(C(=O)c3cccnn3)CC2)n(-c2ccccc2)c1=O	i
Cc1ccc(C2c3[nH]c4ccccc4c3CCN2C(=O)CCC2CCCC2)cc1 (centres undefined)	i
Cn1ncc2c(Sc3ccc(Cl)cc3)ncnc21	i
CN(CC1(C)COC1)C(=O)C(c1ccc(F)cc1)N(C)C (centres undefined)	i
O=C(COc1ccccc1)N1CCc2c([nH]c3ccccc23)C1c1ccc(F)cc1 (centres undefined)	i
CN1CC2(CCN(C(=O)c3ccc4nc(CO)[nH]c4c3)C2)OC1=O (centres undefined)	i
CCOCC1COCCC12CCN(C(=O)CCc1ccccc1)CC2 (centres undefined)	i
Cc1ccc(NC(=O)c2c(O)c3cccnc3n(-c3cccc(F)c3)c2=O)cc1	i
COc1ccc(/C=C2\CC/C(=C\c3ccc(OC)c(OC)c3)C2=O)cc1OC	i
C[C@@H]1CCCCO[C@@H](CN(C)Cc2ccncc2)[C@@H](C)CN([C@H](C)CO)C(=O)c2cc(NS(=O)(=O)c3ccc(Cl)cc3)ccc2O1	i
CCc1nc2ccccc2n1C1CCN(C(=O)c2cc3ccc(N(C)C)cc3[nH]2)CC1	i
COc1cc2c(cc1O)CC[C@@H]1[C@@H]2CC[C@]2(C)[C@@H](O)CC[C@@H]12	-82.5!
O=C(Nc1ccc(NS(=O)(=O)c2ccc(Oc3ccccc3)cc2)cc1)c1ccccc1	i
O=C(Nc1ccccc1)OCC(CN1CCCCC1)OC(=O)Nc1ccccc1 (centres undefined)	i
Cc1ccc(-c2noc(-c3c(O)c4ccc(F)cc4n(C)c3=O)n2)cc1C	i
CCc1ncc(C(=O)N(CC)Cc2cc(Cl)ccc2OC)cn1	i
COCc1ncc(-c2nccn2-c2ccc(-c3ccn[nH]3)cc2)cn1	i
COc1cccc(Cl)c1-c1cc(C)cnc1N	i
COCC(=O)N1CC(C(=O)NCC2CC2)C2(CCOCC2)C1 (centres undefined)	i
Cc1ccc(CNC(=O)Nc2ccc(-c3nc(-c4ccc(C)cc4)co3)cc2)cc1	i
CN(Cc1ccccc1)C1CCN(Cc2cnn(C)c2)C(C(=O)O)C1 (centres undefined)	i
Cc1ccc(S(=O)(=O)NCCc2csc(-c3ccc(F)cc3)n2)s1	-101.9
CC(C)(C(=O)N1CCC(c2ccccc2C(=O)O)C1)c1ccccc1 (centres undefined)	i
COc1ccc(S(=O)(=O)Nc2ccc3c(c2)C(=O)N([C@H](C)CO)C[C@@H](C)[C@@H](CN(C)S(=O)(=O)c2ccc(Cl)cc2)OCCCC[C@H](C)O3)cc1	-117.2
CCCC(=O)N1CCc2c([nH]c3ccccc23)C1c1ccc(OCC)cc1 (centres undefined)	i
Cc1ccccc1NC(=O)N1CCC[C@@]2(C(=O)NCC3CC3)CN(c3ncccn3)C[C@H]2C1	i
O=C(Nc1ccc(Cl)cc1)N1CCC(c2nc3ccc(Cl)cc3[nH]2)CC1	i
